This note sets out measurements from ChEMBL document CHEMBL1961873, “Compounds: GSK PKIS; Assays: Nanosyn kinase panel” (2012).

Test [1] addresses T1, Serine/threonine-protein kinase D2 (Homo sapiens) (UniProt Q9BZL6).
T1 sequence (whole entry): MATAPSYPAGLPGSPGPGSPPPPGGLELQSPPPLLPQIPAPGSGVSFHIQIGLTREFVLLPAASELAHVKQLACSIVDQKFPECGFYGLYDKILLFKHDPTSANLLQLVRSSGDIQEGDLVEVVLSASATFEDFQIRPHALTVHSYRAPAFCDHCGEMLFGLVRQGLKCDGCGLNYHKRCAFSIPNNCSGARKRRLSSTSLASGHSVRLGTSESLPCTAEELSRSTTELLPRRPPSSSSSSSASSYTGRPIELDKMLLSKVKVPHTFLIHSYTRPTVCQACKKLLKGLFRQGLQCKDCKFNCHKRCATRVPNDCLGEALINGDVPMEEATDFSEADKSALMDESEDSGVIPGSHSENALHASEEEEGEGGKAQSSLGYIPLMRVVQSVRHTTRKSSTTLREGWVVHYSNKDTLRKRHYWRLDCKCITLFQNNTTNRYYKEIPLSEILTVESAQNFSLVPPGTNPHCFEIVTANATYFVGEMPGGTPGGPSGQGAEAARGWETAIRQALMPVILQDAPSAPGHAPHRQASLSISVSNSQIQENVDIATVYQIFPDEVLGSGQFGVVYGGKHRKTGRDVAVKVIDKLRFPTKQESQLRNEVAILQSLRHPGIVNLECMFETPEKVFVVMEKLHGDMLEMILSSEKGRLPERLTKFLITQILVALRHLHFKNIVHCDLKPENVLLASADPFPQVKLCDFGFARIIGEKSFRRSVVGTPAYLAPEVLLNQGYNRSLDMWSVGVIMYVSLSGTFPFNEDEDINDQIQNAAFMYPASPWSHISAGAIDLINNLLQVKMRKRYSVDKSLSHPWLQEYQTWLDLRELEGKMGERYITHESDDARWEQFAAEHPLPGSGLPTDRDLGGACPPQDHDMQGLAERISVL
Particulars: at 1 µM.

The target of test [2] is T2, Serine/threonine-protein kinase D3 (Homo sapiens) (UniProt O94806).
T2 sequence (whole entry): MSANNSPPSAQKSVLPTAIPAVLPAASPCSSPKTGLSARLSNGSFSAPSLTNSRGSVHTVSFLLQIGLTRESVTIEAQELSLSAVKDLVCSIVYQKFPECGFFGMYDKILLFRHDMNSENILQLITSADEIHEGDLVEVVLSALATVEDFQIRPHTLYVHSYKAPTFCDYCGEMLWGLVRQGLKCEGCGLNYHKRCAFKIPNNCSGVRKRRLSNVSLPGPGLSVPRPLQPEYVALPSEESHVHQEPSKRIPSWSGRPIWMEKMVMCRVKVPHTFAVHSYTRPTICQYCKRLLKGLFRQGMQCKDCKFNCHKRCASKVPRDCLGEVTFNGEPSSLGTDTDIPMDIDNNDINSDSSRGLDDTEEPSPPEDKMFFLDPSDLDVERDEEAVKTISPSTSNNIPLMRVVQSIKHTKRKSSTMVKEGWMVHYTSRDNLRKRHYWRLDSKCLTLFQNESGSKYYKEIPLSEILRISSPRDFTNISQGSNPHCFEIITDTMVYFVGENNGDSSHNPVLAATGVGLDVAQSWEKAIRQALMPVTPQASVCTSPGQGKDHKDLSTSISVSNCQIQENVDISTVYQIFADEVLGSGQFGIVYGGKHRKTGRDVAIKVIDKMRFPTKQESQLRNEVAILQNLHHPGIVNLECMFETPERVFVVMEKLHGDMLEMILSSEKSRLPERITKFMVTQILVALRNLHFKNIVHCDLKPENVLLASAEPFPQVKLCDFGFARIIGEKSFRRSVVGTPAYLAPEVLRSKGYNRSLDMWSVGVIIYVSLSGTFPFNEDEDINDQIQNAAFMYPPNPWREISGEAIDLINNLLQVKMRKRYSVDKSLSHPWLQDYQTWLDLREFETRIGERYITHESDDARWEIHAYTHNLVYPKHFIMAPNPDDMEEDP
Conditions: at 0.1 µM.

For test [3], the target named is T2, Serine/threonine-protein kinase D3 (Homo sapiens). Conditions: at 1 µM.
Test [4] concerns the target T3, cGMP-dependent protein kinase 1 (Homo sapiens) (UniProt Q13976).
T3 sequence (whole entry): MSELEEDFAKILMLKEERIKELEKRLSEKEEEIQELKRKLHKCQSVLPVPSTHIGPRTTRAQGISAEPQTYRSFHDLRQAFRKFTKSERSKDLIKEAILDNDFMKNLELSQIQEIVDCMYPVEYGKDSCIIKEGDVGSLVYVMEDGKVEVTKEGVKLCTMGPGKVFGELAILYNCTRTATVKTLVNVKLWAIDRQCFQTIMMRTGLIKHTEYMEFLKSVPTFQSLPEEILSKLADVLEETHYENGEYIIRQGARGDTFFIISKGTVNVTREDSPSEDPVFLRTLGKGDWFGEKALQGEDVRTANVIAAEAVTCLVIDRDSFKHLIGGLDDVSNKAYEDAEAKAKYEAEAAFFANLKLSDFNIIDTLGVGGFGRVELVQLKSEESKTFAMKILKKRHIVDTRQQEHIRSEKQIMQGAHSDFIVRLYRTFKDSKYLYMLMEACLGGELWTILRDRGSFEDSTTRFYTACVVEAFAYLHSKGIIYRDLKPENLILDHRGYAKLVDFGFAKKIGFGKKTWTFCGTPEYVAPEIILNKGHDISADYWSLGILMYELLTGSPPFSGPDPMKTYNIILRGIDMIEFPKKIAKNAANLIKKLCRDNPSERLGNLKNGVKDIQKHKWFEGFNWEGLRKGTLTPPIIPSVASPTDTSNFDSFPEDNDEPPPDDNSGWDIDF
Particulars: at 0.1 µM.

For test [5], the target named is T3, cGMP-dependent protein kinase 1 (Homo sapiens). Conditions: at 1 µM.
Test [6] has as its target T4, cGMP-dependent protein kinase 2 (Homo sapiens) (UniProt Q13237).
T4 sequence (whole entry): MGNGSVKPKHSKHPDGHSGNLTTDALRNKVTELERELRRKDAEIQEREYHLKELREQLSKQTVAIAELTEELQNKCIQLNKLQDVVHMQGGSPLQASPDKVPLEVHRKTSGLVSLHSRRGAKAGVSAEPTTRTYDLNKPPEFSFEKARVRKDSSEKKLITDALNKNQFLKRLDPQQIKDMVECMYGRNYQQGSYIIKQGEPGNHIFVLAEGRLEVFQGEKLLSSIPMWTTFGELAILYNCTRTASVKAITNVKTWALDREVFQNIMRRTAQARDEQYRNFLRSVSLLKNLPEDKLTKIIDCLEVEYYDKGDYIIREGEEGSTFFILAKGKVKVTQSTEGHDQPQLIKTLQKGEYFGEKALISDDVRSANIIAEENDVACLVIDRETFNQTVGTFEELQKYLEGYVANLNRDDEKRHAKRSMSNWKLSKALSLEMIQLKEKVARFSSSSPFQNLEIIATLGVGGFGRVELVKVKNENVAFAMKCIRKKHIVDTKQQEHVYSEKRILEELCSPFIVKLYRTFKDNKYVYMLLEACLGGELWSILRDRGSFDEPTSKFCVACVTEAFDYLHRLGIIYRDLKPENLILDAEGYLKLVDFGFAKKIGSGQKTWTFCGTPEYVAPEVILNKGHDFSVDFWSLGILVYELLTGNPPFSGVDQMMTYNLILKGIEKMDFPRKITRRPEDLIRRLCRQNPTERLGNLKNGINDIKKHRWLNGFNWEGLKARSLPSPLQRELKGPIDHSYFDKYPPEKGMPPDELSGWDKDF
Conditions: at 0.1 µM.

The target of test [7] is T4, cGMP-dependent protein kinase 2 (Homo sapiens). Conditions: at 1 µM.
The target of test [8] is T5, cAMP-dependent protein kinase catalytic subunit PRKX (Homo sapiens) (UniProt P51817).
T5 sequence (whole entry): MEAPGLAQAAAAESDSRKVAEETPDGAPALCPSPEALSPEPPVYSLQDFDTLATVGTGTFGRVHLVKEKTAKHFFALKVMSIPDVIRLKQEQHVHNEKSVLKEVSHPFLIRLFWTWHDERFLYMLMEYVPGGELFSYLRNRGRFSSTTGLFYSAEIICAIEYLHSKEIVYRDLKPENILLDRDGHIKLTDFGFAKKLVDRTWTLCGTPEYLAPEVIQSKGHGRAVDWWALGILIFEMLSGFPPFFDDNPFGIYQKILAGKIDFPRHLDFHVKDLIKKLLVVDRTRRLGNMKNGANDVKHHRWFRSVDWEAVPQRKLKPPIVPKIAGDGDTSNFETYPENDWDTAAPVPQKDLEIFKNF
Conditions: at 0.1 µM.

Test [9] concerns the target T5, cAMP-dependent protein kinase catalytic subunit PRKX (Homo sapiens). Particulars: at 1 µM.
Test [10] concerns the target Rho-associated protein kinase 1 (Homo sapiens) (UniProt Q13464). Conditions: at 0.1 µM.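 Further: values are mean percent inhibition of ROCK1.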

Chain of Rho-associated protein kinase 1 (Homo sapiens) (Q13464 2-1354 limits assumed): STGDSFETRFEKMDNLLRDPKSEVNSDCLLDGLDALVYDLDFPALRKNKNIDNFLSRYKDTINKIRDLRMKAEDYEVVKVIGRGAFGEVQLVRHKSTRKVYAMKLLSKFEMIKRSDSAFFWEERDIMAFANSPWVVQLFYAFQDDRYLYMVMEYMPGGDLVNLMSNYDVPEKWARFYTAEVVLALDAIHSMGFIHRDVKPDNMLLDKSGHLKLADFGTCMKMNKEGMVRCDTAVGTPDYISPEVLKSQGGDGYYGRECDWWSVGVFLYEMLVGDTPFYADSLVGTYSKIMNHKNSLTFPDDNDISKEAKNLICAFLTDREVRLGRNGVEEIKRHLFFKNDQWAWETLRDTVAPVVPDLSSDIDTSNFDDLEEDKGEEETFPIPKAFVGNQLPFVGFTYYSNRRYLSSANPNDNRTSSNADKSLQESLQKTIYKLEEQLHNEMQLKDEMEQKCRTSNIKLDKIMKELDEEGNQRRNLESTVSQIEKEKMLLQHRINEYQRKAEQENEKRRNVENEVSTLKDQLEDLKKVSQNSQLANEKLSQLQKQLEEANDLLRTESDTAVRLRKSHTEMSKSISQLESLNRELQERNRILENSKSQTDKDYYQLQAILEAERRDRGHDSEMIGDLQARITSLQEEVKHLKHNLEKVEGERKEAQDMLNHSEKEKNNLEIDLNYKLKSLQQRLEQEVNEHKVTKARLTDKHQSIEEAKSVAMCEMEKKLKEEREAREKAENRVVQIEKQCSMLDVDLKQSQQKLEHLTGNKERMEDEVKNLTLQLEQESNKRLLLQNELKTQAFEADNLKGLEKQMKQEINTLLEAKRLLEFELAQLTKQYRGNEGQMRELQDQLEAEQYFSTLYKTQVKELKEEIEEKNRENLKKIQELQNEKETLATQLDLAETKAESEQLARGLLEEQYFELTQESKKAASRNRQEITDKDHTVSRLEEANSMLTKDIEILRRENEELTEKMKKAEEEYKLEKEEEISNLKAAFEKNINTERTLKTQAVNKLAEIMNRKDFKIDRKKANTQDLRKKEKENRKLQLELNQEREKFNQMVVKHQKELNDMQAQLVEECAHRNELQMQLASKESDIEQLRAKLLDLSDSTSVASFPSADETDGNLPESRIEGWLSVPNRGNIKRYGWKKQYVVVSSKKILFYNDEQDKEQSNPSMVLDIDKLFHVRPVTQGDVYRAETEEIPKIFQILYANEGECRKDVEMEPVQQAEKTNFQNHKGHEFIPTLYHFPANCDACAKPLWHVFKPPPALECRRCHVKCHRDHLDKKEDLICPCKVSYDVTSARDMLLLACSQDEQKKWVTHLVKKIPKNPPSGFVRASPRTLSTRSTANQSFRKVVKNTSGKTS

Turning to `CC1=C(C(=O)Nc2ccc3[nH]ncc3c2)C(c2ccc(Cl)c(Cl)c2)CC(=O)N1` (stereo not given), the inhibition (usually the relative decrease from the control value, in per cent) came out at 5.98% in test [1]; 1.11% in test [2]; 9.26% in test [3]; 10.1% in [4]; 50% in test [5]; 5.19% in test [6]. The inhibition in [7] was determined as 34.7%; in test [8], 14.8%; in test [9] it was 59.2%; in test [10], 68.6%.
With `COc1cc(C)c(NC(=O)CN(C)C)cc1Nc1nc(Nc2cccc(F)c2C(N)=O)c2cc[nH]c2n1`, the inhibition was found to be 31.9% in test [1]; 3.99% in test [2]; 38.4% in test [3]; 1.52% in [4]; 4.26% in test [5]; 1.95% in test [6]. Moreover, the inhibition in test [7] is 2.22%; in test [8], -0.65%; in [9], -1.72%; in test [10] it was 0.5%.
As for `Cc1cccc(-c2n[nH]cc2-c2ccc3ncccc3n2)n1`, the inhibition worked out at 46.9% in test [1]; 2.2% in test [2]; 30.5% in [3]; 1.36% in test [4]; 0.89% in test [5]; 0.94% in test [6]. Besides, the inhibition in test [7] was 0.72%; in test [8], 0.91%; in test [9], 1.8%; in [10] it was 0.48%.
For `NS(=O)(=O)c1ccc(N/N=C2\C(=O)Nc3ccc(C(=O)NCCc4c[nH]cn4)cc32)cc1`, the inhibition is 32.9% in test [1]; 7.41% in test [2]; 38.6% in test [3]; 23.6% in test [4]; 70.1% in [5]; 9.57% in [6]. For the same molecule, the inhibition in [7] stood at 50.8%; in test [8], 2.93%; in test [9] it was 12.2%; in [10], 1.37%.
In the case of `Cc1nn(C)c2cc(N(C)c3ccnc(Nc4cccc(S(N)(=O)=O)c4)n3)ccc12`, the inhibition in test [1] stood at 4.2%; in [2] it was 2.9%; in [3], 3.56%; in test [4] it was 4.25%; in [5], 6.59%; in test [6] it was 2.42%. Besides, the inhibition was found to be 5.81% in test [7], 2.89% in [8], 5.35% in test [9] and 1.17% in test [10].
Take `CCCN1CCC=C(c2ccc(Nc3nc(Nc4ccccc4C(N)=O)c4cc[nH]c4n3)c(C)c2)C1`: the inhibition was found to be 68.5% in test [1]; 18.8% in test [2]; 61.7% in [3]; 4.43% in test [4]; 18.8% in [5]; 5.72% in test [6]. For the same molecule, the inhibition in test [7] stood at 31.8%; in [8], 2.31%; in test [9], 2.1%; in test [10], 2.33%.
As for `[O-][S+]1CCN(Cc2ccc(-c3ccc4ncnc(Nc5ccc(OCc6ccccc6)c(F)c5)c4c3)o2)CC1`, the inhibition in test [1] stood at 4.32%; in test [2], 2.88%; in [3] it was 3.26%; in test [4] it was 1.05%; in [5], 3.37%; in [6], 0.25%. In addition, the inhibition in [7] is 2.79%; in test [8], 0.09%; in [9], -1.73%; in test [10], -0.61%.
As to `NC(=O)c1cccc(Nc2nccc(Nc3cccc4[nH]ncc34)n2)c1`, the inhibition in [1] is 5%; in test [2], -3.05%; in test [3], 4.5%; in [4], -0.53%; in test [5], 5.24%; in test [6], 0.86%. Further, the inhibition in test [7] was 7.93%; in test [8] it was 7.81%; in test [9], 9.23%; in [10] it was 0.94%.
